# Most compounds without a hit are left out; they make up all but 2.9% or so of the library.
# DRD3 antagonist: blocks the human D3 dopamine receptor. D3R cells, DiscoveRx beta-arrestin luminescence, antagonist mode; hits give low values. max response, negative = inhibition, %. hit rate 2.5% among 360,000. AID 652054; in the data active = max response below about -50%; inconclusive = no clear call, values can overlap the other calls
# Target sequence (P35462 whole entry, looked up): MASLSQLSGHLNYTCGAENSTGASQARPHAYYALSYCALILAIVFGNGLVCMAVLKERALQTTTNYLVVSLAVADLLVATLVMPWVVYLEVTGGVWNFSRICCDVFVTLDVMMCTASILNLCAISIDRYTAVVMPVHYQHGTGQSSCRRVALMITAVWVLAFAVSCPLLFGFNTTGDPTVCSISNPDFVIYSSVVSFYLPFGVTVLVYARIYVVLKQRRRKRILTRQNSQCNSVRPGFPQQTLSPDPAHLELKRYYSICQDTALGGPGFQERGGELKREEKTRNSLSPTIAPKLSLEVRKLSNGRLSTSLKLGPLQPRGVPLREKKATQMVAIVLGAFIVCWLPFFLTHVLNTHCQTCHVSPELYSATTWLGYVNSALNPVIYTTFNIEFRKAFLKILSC
#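 Cells expressing the human receptor were seeded at 1500 cells/well, incubated overnight at 37 degrees C in 5% CO2, then exposed to library compounds with dopamine controls for 90 minutes at 37 degrees C before luminescent detection.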
# DRD3 agonist: agonists of human D3 dopamine receptor. P35462. D3R DiscoveRx beta-arrestin cells, luminescence, 90 min. max activation, %. hit rate 0.58% among 410,000. AID 652048; in the data active = max activation above about 30%
#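 Cells at 1500/well, incubated overnight, then treated with pinned compounds (dopamine as control) for 90 min at 37 degrees C. DiscoveRx reagent added for 30 - 60 minutes at room temperature; luminescence read.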
# a7 integrin act: activators of alpha7 integrin expression for muscular dystrophy; Potency, µM (titrated, usually from 38.3 µM), usual class: activators; alpha7betagal myoblasts, beta-gal FDG fluorescence, 48 h; hit rate 0.064% among 350,000; active = well fitted activation curve with a large enough effect; inconclusive = small, poorly fitted or top-dose-only effect; inactive = no such curve, though single readings can be large or run the other way; also: nearly all actives have a fitted effect of over 60% in size
#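 Alpha7betagal+/- myoblasts (passage 13) were plated 16-24 hr, then exposed to compounds (1:260 dilution of DMSO stock) for 48 hours at 37C. After MPER lysis, β-galactosidase reporter activity was read as FDG fluorescence (ex 480/em 540) after 30 minutes.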
# A number is an active result; i = inactive; ? = inconclusive; nt = no result shown; [ ] = dose if it differs, or a comment.
SMILES,DRD3 antagonist,DRD3 agonist,a7 integrin act
O=C(O)c1cc([N+](=O)[O-])ccc1N1CCCCC1,i,i,i
COc1ccc(CCNC(=O)CSc2nc3sc(C(=O)O)c(C)c3c(=O)[nH]2)cc1OC,i,i,i
Cc1ccc(-c2nnc(Nc3ccccc3O)c3ccccc23)cc1,nt,i,nt
CSc1ncc(C(=O)Nc2cccc(Cl)c2C)c(-c2ccccc2)n1,nt,i,nt
Cc1ccc(C)c(N2CCN(CCCNC(=O)Cn3cccc3C(=O)c3ccccc3)CC2)c1,-67.6,i,i
Cc1ccc(NC2=C/C(=N/S(=O)(=O)c3cccs3)c3ccccc3C2=O)cc1C,i,i,i
COc1ccc(Br)cc1CN1CCCC(C(=O)N2CCCCC2)C1 (stereo not given),-89,i,i
Cn1c(SCCC#N)nnc1-c1ccccc1F,i,i,i
O=C(Nc1ccc2nc(-c3ccc4nc[nH]c4c3)[nH]c2c1)c1cccs1,-69,i,i
CSCCC(C(=O)Nc1c(C)cccc1C)n1c(-c2cc(C)cs2)nc2ccccc21 (stereo not given),-66,i,nt
CCCN(CC1CC1)C(=O)CSc1ncnc2sc(C)c(C)c12,i,i,i
COC(=O)c1[nH]c2ccc(F)cc2c1NS(=O)(=O)c1ccc(F)c(C)c1,i,i,i
Oc1ccc(N2CCN(Cc3cc4c(cc3Br)OCCO4)CC2)cc1,-86.5,i,i
O=S(=O)(c1ccc(F)cc1)N(Cc1nc(-c2ccccc2)no1)C1CCCCC1,nt,i,nt
Nc1nc(CSc2ccc(Cl)cc2)nc(N2CCCCC2)n1,i,i,i
COc1ccc(S(=O)(=O)/N=C2/NC(=O)/C(=C\c3cc(OC)c(OC)cc3[N+](=O)[O-])S2)cc1,i,i,i
Cc1cccc(N2CCN(C(=O)c3ccncc3)CC2)c1C,i,46.4,i
CN(C)c1ccc(NC(=O)CN2CCC(C(=O)c3ccc(F)cc3)CC2)cc1,-81.6,i,i[7.66 µM]
COc1cccc(CNc2ccc(S(=O)(=O)N3CCN(C)CC3)cn2)c1,i,i,i
Cc1ccc(C(=O)Nc2c(-c3ccc(Cl)cc3)[nH][nH]c2=O)cc1,-69.9,i,nt
CN1CCN(C(=O)c2ccc3c(c2)NC(=O)C(N2CCOCC2)S3)CC1 (stereo not given),i,i,i
O=C(CSc1nnc(-c2ccc(Br)cc2)n1-c1ccccc1)c1ccccc1,nt,i,nt
Cc1ccc(C(=O)CN2CCN(c3ccccn3)CC2)c(C)c1,i,47.6,i
CC(C)(C)OC(=O)NCc1ccc(CNC(=O)c2nc[nH]c2C(=O)N2CCN(C(=O)OC(C)(C)C)CC2)cc1,i,43.1,i
CC(C)CC(CO)N1CCN(C(=O)c2ccc(C(C)(C)C)cc2)CCC1=O (stereo not given),i,i,i
SMILES,DRD3 antagonist,DRD3 agonist,a7 integrin act
CCN(Cc1nc2ccccc2c(=O)[nH]1)C(=O)c1cc(C2CC2)nn1-c1ccccc1,i,i,i
CC1(C(=O)NCc2cccc(C(F)(F)F)c2)CCN1Cc1ccc2ccccc2c1 (stereo not given),i,i,nt
COc1ccc2c(c1)[nH]c1c(N3CCSCC3)ncnc12,i,30,i
COc1ccc(CCCc2n[nH]c(=S)o2)c(C)c1,i,i,i
NS(=O)(=O)c1ccc(S(=O)(=O)N2CCN(C3CCCC3)CC2)cc1,i,i,i
CCC(C)[C@H](NC(=O)C1CCC(CNC(=O)[C@@H]2CCCN2C(=O)OC(C)(C)C)CC1)C(=O)O (stereo not given in full),i,i,i
COc1cc([N+](=O)[O-])ccc1NC(=O)COC(=O)C1=NN(c2ccccc2)C(=O)CC1,i,i,i
Cc1cccc(CS(=O)(=O)c2nnc([C@H](Cc3ccccc3)NC(=O)OC(C)(C)C)o2)c1,-76.5,i,i[7.66 µM]
COc1ccc(CN2CCC(C(N)=O)CC2)cc1OCc1ccccc1,i,i,i
COc1ccc(NC(=O)c2cccn2-c2nnc(N3CCCCC3)s2)cc1Cl,nt,i,nt
O=S(=O)(NNc1ncc(C(F)(F)F)cc1Cl)c1ccc(F)cc1F,i,i,i
COC(=O)c1sccc1NC(=S)N(C)C1CCCCC1,i,i,i
CC1(C)Cc2c(c(-c3ccco3)nc3sc4c(NCCO)ncnc4c23)CO1,i,i,i
COc1ccc(CC(CC(=O)O)C(=O)NCc2ccccc2)cc1 (stereo not given),-69,i,i
COc1cccc2sc3cc(C#CC4(O)CCCCC4)ccc3c(=O)c12,i,63.4,i
CC(CN(C)Cc1ccccc1)OC(=O)c1ccccc1F (stereo not given),i,i,i
Cc1ccc(Cl)c(NC(=O)COC(=O)CNS(=O)(=O)/C=C/c2ccccc2)c1Cl,i,i,i
COc1ccc(OC)c(/C=C/C(=O)OCC(=O)N2CCN(S(=O)(=O)c3ccc(C)cc3C)CC2)c1,i,i,i
CCN(CC)CC#CCC(O)(c1ccccc1)C1CCCC1 (stereo not given),i,i,i
COc1cc(C(=O)NCc2ccc(OCCN(C)C)cc2)cc(OC)c1OC,-95,i,nt
CC(Oc1ccccc1)C(=O)Nc1ccccc1F (stereo not given),i,i,i
CCOc1ccc(CNC(=O)c2ccc3c(c2)N(CC)CCS3)cc1,-67,i,i
COc1ccc(OCC(=O)Nc2c(C(=O)N3CCN(c4ccccc4)CC3)oc3ccccc23)cc1,nt,88.8,nt
COCCCNC(=O)c1ccc(N2CCCC2)c(NS(=O)(=O)c2ccc(C)cc2)c1,i,i,i
COc1ccc(OCCN2CCC(C(=O)NC(C)c3cccc4ccccc34)CC2)cc1 (stereo not given),?,i,nt
SMILES,DRD3 antagonist,DRD3 agonist,a7 integrin act
N#CC1=C(c2ccccc2)/C(=C/c2ccccc2)OC1=O,-59.3,i,i
CN1C(=O)/C(=C/c2cc(C(C)(C)C)c(O)c(C(C)(C)C)c2)NC1=S,-58,i,i
CCN(CC)S(=O)(=O)c1ccc(C)c(C)c1,i,i,i
c1ccc(SCCN2CCc3ccccc3C2)cc1,-91,i,i
Cc1ccc2[nH]cc(C(=O)CN3CCN(c4ccccn4)CC3)c2c1,i,i,i
Cc1ccc(OCC(O)CN2CCN(CC(O)COc3ccc(C)cc3)CC2)cc1 (stereo not given),?,i,?
CC(CCN1CCC(CN2C(=O)C(=O)NC[C@@H]2Cc2ccccc2)CC1)c1ccccc1 (stereo not given in full),i,i,i
COc1cccc(OCCNC(=O)CSc2ccc(C(F)(F)F)cc2[N+](=O)[O-])c1,i,i,i
C[C@H](NC(=O)c1[nH]cnc1C(=O)Nc1ccc(CNC(=O)OC(C)(C)C)cc1)C(=O)OC(C)(C)C,i,39.2,i
CN(C)CCCNc1oc(-c2ccccc2Cl)nc1S(=O)(=O)c1ccc(F)cc1,-61,i,i
COC(=O)CS(=O)(=O)c1nnc([C@H](Cc2ccccc2)NC(=O)OC(C)(C)C)o1,i,i,i
COc1cc(C2/C(=C(\O)c3ccc4c(c3)OCCO4)C(=O)C(=O)N2Cc2ccccc2)ccc1O (stereo not given),i,i,?
COC(=O)C1C=CC(OC2OC(COC(C)=O)C(OC(C)=O)C(OC(C)=O)C2OC(C)=O)n2c(=O)n(-c3ccccc3)c(=O)n21 (stereo not given),?,i,i
Cn1c(=O)cc(SCC(=O)NCCCN2CCN(c3ccc(F)cc3)CC2)c2ccccc21,-69,i,i
CN(c1ccccc1)S(=O)(=O)c1ccc(NC(=O)c2ccc(-c3ccccc3)cc2)cc1,i,i,i
COc1ccc(-c2nc(S(=O)(=O)c3ccccc3)c(N3CCOCC3)o2)cc1,i,i,i
COC(=O)c1ccc(CC(=O)c2ccc(O)cc2O)o1,i,i,i
Cc1nc(-c2ccc(S(=O)(=O)NCc3ccccc3Cl)cc2)co1,nt,i,nt
CCCNC(=S)Nc1ccc(Oc2ccccc2)cc1,i,i,i
Cc1ccc(S(=O)(=O)NCc2cccnc2)cc1C(=O)NC1CCCCC1,i,i,i

# Compound activity deposited in PubChem BioAssay by National Center for Advancing Translational Sciences (NCATS).
